The source of these data is PubChem BioAssay.

The nature of assay [1]: small molecules captured by biotinylated probe aFSTL3 – biochemical, small-molecule microarray, fluorescence 635/667, stem cell growth factor project, primary screen (AID 1064).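 Note: measures binding of the biotinylated anti-FSTL3 antibody to printed compounds.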 To be noted: higher = more signal.
Assay [2] is described as follows: binders from COS7 lysate, DM2A8 probe, primary screen, torsin A project, cell lysate, small-molecule microarray, fluorescence 635/667 (AID 1065). Conditions: higher = more signal, COS7 lysate expressing mutant human TOR1A.
Assay [3] is described as follows: small molecules captured by biotinylated probe aFGF2 – biochemical, small-molecule microarray, fluorescence 635/667, stem cell growth factor project, primary screen (AID 1067).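 Note: measures binding of biotinylated aFGF2 protein to printed compounds on slides; z-score merges feature fluorescence and signal-to-noise across triplicate slides.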 Conditions: higher = more signal.
Assay [4] can be described thus: small molecules captured by biotinylated probe aFGF10 – biochemical, small-molecule microarray, fluorescence 635/667, stem cell growth factor project, primary screen (AID 1071).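 Note: score merges 667 nm spot intensity and signal to noise from triplicate slides.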 Conditions: higher = more signal.
Assay [5] addresses Neurogenic locus notch homolog protein 2 (Homo sapiens) (UniProt Q04721). Briefly: small molecules binding Notch2 protein – biochemical, small-molecule microarray, 635 nm fluorescence, stem cell growth factors, primary screen (AID 1073). Conditions: higher = more signal.
The target of assay [6] is Pro-neuregulin-1, membrane-bound isoform (Homo sapiens) (UniProt Q02297). Kind of assay: small molecules binding neuregulin-1 protein – biochemical, small-molecule microarray, fluorescence 635/667, psychiatric disease protein project, primary screen (AID 1075).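 Note: score combines 667 nm spot fluorescence with signal to noise.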 To be noted: NRG1 binding, 635 nm fluorescence, higher = more signal.
Pro-neuregulin-1, membrane-bound isoform (Homo sapiens), sequence (Q02297 whole entry, looked up, the tested form may be a part, canonical isoform): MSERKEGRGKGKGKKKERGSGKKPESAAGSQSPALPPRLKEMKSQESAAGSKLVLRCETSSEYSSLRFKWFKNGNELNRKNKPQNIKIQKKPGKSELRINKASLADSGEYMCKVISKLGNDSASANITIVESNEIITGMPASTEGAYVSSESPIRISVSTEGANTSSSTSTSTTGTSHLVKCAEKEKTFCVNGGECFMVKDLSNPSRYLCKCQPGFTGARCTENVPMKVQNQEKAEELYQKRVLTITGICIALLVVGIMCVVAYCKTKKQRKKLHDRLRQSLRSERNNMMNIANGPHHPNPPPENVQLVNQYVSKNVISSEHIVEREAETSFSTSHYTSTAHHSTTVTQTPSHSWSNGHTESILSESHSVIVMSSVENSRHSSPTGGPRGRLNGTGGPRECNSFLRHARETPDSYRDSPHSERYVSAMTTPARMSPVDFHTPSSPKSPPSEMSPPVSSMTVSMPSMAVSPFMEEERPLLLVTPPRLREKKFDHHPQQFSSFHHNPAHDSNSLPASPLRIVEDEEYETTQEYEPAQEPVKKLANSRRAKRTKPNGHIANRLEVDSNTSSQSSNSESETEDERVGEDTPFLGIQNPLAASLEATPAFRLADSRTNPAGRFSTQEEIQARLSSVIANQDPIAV
The test system of assay [7] is Neuregulin-1 EGF-like domain. Kind of assay: small molecules binding NRG1 EGF domain – biochemical, small-molecule microarray, 635 nm fluorescence, primary screen (AID 1081).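 Note: binding of the protein to compounds printed on small-molecule microarray slides.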 Conditions: higher = more signal.
A short description of assay [8]: FRG1 expression reporter modulators in myotubes – cell-based, C2C12 myotubes, firefly/Renilla luciferase, luminescence, FRG1 inhibition for FSHD, primary screen (AID 1084). To be noted: FRG1 promoter luciferase, higher = more signal, called active from +8 up or from −8 down.
Assay [9] is described as follows: small molecules captured by biotinylated probe aFST – biochemical, small-molecule microarray, fluorescence 635/667, stem cell growth factor project, primary screen (AID 1086).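 Note: score merges 667 nm fluorescence with signal-to-noise of each printed compound spot.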 To be noted: higher = more signal.
The nature of assay [10]: binders of probe aHhip on microarray, primary screen, stem cell growth factor project, biochemical, small-molecule microarray, fluorescence 635/667 (AID 1087).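 Note: score merges spot fluorescence at 667nm with spot signal to noise ratio.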 To be noted: higher = more signal.
Assay [11] has as its system PRMT1 (protein arginine N-methyltransferase 1). Briefly: small molecules binding arginine methyltransferase PRMT1 – biochemical, small-molecule microarray, 635 nm fluorescence, primary screen (AID 1088).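 Note: binding of Prmt1 protein to compounds spotted on small-molecule microarray slides.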 To be noted: higher = more signal.
The nature of assay [12]: growth effects on S. cerevisiae YJM789 – YJM789 clinical isolate, OD600, 24 h, basal, primary screen (AID 1089).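 Note: growth of clinical yeast isolate S. cerevisiae YJM 789 seeded 1000 cells per well; test concentration not given here.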 Conditions: higher = more signal, called active from +8 up or from −8 down.
Assay [13] can be described thus: S. pombe growth modifiers, basal conditions – strain 972, OD600, 24 h, no modulator, primary screen (AID 1090).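 Note: basal condition with compound alone and no growth modifier present; test concentration not given here.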 Conditions: S. pombe 972 growth, higher = more signal, called active from +8 up or from −8 down.
Assay [14] in a line: budding yeast growth modifiers under rapamycin – strain BY4716, OD600, 96 h, primary screen (AID 1091). Note: test concentration not given here. Conditions: S. cerevisiae BY4716 + rapamycin, higher = more signal, called active from +8 up or from −8 down.
The target in assay [15] is Torsin-1A-interacting protein 2 (Homo sapiens) (UniProt Q8NFQ8). Briefly: small molecules binding lysate-expressed LULL1 – cell lysate, human LULL1 lysate, 635/667 nm fluorescence, primary screen (AID 1092).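 Note: score merges per-feature 667 nm fluorescence with signal-to-noise.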 Conditions: small-molecule microarray, hLULL1 lysate binding, 635 nm fluorescence; higher = more signal.
Torsin-1A-interacting protein 2 (Homo sapiens), sequence (Q8NFQ8 whole entry, looked up): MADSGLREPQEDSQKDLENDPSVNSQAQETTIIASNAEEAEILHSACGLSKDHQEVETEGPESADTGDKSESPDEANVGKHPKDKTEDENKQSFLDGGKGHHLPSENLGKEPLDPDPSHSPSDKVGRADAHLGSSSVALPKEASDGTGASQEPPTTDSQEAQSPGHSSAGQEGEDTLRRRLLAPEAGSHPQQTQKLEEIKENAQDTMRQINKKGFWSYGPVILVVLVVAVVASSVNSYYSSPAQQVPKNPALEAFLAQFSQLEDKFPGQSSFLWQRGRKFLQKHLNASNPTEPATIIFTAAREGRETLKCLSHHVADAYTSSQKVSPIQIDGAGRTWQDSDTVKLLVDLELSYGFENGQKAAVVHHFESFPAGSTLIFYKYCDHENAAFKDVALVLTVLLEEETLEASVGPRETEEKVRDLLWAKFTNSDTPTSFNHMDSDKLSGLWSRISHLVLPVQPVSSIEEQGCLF
Assay [16] is described as follows: optical density change of DRC41 E. coli – strain DRC41, OD650, 24 h, E. coli filamentation project, primary screen (AID 1093).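 Note: MC1000 strain lacking acrAB efflux and sulA so SOS filamentation is blocked; test concentration not given here.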 To be noted: E. coli DRC41 growth, higher = more signal, called active from +8 up or from −8 down.
The nature of assay [17]: probe aLefty2 binding to arrayed compounds – biochemical, biotinylated probe, 635/667 nm fluorescence, primary screen (AID 1094).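 Note: score merges spot fluorescence near 667 nm with spot signal-to-noise ratio.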 To be noted: small-molecule microarray, higher = more signal.
For assay [18], the system named is Noggin (protein binding on small-molecule microarray). Kind of assay: small molecules binding Noggin protein – biochemical, 635/667 nm fluorescence, primary screen (AID 1095).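 Note: score merges 667 nm feature fluorescence with signal to noise over triplicate slides.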 Conditions: 635 nm fluorescence, higher = more signal.
Assay [19] concerns the target Neurogenic locus notch homolog protein 3 (Homo sapiens) (UniProt Q9UM47). Briefly: small molecules binding NOTCH3 protein – biochemical, 635/667 nm fluorescence, primary screen (AID 1096). To be noted: small-molecule microarray, 635 nm fluorescence, higher = more signal.
Assay [20] is described as follows: probe aEGFR binding to arrayed compounds – biochemical, biotinylated probe, 635/667 nm fluorescence, primary screen (AID 1097).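 Note: probe is a biotinylated anti-EGFR antibody binding compounds printed on slides; score combines fluorescence near 667 nm and signal to noise of each spot.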 To be noted: small-molecule microarray, higher = more signal.

Structures are written as SMILES. Activity calls are given as the source filed them.

Neurogenic locus notch homolog protein 3 (Homo sapiens), sequence (Q9UM47 whole entry, looked up): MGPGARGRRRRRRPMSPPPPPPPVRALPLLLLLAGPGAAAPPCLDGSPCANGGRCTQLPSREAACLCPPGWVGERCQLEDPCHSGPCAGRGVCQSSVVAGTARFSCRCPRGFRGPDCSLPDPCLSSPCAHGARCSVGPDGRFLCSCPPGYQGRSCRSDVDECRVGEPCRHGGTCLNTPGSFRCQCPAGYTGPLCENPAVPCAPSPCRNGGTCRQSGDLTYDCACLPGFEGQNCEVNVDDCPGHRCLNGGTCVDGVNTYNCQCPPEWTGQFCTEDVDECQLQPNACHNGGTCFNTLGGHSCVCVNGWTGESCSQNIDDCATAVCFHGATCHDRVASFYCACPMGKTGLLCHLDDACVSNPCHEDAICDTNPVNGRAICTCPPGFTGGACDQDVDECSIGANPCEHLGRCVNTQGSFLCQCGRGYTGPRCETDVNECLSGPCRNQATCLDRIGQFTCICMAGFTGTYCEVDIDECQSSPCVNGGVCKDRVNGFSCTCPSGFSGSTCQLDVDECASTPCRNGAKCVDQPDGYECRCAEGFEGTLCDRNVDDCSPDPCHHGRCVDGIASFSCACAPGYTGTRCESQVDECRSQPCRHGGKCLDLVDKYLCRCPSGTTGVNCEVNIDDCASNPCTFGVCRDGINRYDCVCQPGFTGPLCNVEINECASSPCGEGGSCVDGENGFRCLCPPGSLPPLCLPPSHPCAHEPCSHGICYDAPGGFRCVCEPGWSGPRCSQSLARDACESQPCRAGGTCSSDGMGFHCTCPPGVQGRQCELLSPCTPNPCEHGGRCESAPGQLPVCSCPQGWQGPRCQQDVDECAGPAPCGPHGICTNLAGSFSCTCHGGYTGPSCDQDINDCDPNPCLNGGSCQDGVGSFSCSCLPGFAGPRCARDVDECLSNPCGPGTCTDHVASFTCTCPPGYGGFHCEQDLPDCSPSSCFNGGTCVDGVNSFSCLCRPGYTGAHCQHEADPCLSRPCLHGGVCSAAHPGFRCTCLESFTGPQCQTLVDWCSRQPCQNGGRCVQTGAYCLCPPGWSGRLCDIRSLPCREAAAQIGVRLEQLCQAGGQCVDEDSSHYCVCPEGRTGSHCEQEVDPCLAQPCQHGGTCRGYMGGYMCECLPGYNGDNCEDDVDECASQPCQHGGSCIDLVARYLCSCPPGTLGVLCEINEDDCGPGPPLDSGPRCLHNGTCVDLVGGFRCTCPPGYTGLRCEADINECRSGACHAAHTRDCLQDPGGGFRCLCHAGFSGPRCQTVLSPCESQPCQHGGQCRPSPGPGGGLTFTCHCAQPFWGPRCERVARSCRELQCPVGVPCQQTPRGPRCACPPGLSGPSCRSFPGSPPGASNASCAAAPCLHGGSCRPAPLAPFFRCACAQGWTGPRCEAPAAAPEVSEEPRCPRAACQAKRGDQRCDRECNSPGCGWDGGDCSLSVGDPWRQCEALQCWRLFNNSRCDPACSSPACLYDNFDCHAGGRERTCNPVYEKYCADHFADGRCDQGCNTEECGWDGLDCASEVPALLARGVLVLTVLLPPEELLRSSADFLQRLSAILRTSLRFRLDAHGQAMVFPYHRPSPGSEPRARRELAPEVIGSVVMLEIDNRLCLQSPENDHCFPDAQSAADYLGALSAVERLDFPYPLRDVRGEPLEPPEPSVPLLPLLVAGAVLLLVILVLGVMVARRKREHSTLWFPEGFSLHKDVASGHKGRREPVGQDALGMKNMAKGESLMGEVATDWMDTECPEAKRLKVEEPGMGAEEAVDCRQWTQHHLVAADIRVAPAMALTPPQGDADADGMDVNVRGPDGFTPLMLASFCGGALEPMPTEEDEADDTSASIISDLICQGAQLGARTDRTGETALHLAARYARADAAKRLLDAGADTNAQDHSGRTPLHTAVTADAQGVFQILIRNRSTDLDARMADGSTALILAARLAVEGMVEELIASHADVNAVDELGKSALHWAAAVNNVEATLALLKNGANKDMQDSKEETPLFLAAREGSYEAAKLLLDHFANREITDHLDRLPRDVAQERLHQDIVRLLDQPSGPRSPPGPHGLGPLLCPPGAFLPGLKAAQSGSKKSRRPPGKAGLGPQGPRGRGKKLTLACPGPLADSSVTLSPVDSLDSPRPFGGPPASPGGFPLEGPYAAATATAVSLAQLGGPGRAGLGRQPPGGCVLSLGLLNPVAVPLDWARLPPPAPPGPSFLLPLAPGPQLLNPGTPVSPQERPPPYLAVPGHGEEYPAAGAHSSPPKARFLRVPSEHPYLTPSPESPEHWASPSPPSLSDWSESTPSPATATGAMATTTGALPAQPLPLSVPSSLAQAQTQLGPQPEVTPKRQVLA

With `COCCOC(=O)N1C(=O)[C@@]2(c3cc(C#CCNC(N)=O)ccc31)[C@H](c1ccccc1OCCO)N1[C@H](c3ccccc3)[C@H](c3ccccc3)OC(=O)[C@H]1[C@@H]2C(=O)NC[C@H](O)c1ccccc1`, the composite z-score in assay [1] is -0.342; in assay [2], 1.27; in assay [3], -0.0083; in assay [4], 0.658; in [5], 0.472; in assay [6], 1.54. Moreover, the composite z-score in assay [7] is 1.21; in assay [9], 0.512; in assay [10] it was -0.0672; in assay [11], 1.53; in assay [15], 3.01; in assay [17] it was -0.0977. Also, the composite z-score in assay [18] is 1.12; in [19], 1.1; in assay [20], -0.065. The z-score in [8] was -0.163 (inactive); in [12] it was 2.75 (inactive); in [13], 2.09 (inactive); in [14], 6.12 (inactive); in assay [16], 0.589 (inactive).
As to `N#Cc1ccc(NN2C(C(O)c3ccc(I)cc3)C=CC3C(=O)N(c4ccccc4)C(=O)C32)cc1` (stereo not given), the composite z-score was 0.0909 in assay [1]; -0.0384 in assay [2]; 0.105 in [3]; 0.587 in [4]; 1.32 in [5]; 1.76 in [6]. Besides, the composite z-score in assay [7] turned out to be 1.28; in assay [9], 0.857; in [10], 0.0854; in [11], 1.16; in assay [15], 3.47; in assay [17], 0.247. In addition, the composite z-score in [18] is -0.0788; in [19], 1.07; in assay [20], 0.0601. Moreover, the z-score in [8] is -2.73 (inactive); in assay [12], 0.647 (inactive); in [13], 2.19 (inactive); in assay [14], 3.88 (inactive); in assay [16], -1.38 (inactive).
Turning to `Cc1ccccc1C(O)C1C=CC2C(=O)N(c3ccccc3)C(=O)C2N1Nc1ccc(C#N)cc1` (stereo not given), the composite z-score worked out at 0.834 in [1]; 1.46 in assay [2]; 0.429 in assay [3]; 1.15 in assay [4]; 1.63 in [5]; 1.91 in [6]. Moreover, the composite z-score was 1.25 in assay [7]; 1.96 in [9]; -0.111 in assay [10]; 1.51 in assay [11]; 2.89 in [15]; 0.854 in [17]. Besides, the composite z-score in assay [18] stood at 0.247; in assay [19], 1.07; in assay [20] it was 0.413. For the same compound, the z-score in assay [8] is -1.25 (inactive); in assay [12], 0.907 (inactive); in assay [13], 1.85 (inactive); in assay [14], 3.52 (inactive); in assay [16], 0.478 (inactive).
Take `C=C(CCCC)C(=O)CC[C@@H](OC(=O)c1cccnc1)c1cccc(OCCO)c1`: the composite z-score in [1] is 0.116; in assay [2], 0.908; in assay [3], 0.0766; in [4], 1.07; in assay [5], -0.552; in assay [6], 0.544. Moreover, the composite z-score in assay [7] is 0.586; in assay [9] it was 0.344; in [10], -0.0645; in [11], 1.12; in [15], 0.136; in assay [17] it was -0.186. Also, the composite z-score in [18] is 0.491; in assay [19] it was 0.145; in assay [20] it was -0.145. The z-score in assay [8] is 0.197 (inactive); in [12], -0.323 (inactive); in [13], -2.6 (inactive); in assay [14], -0.2 (inactive); in assay [16], 0.493 (inactive).
On to `C=CC[C@]1(C(N)=O)N=C(c2ccc(OCCCO)cc2)O[C@H]1c1ccccc1CN=[N+]=[N-]`, for which the composite z-score was 1.12 in assay [1]; 1.36 in assay [2]; -0.0881 in assay [3]; -0.333 in assay [4]; 0.0233 in [5]; 1.87 in [6]. Moreover, the composite z-score in assay [7] was 1.34; in [9] it was 0.326; in assay [10] it was -0.0994; in assay [11], 1.1; in assay [15], 3.05; in assay [17], 0.0565. For the same compound, the composite z-score was 0.126 in assay [18], -0.907 in [19] and 0.0183 in assay [20]. For the same compound, the z-score was 1.2 (inactive) in assay [8]; -1.36 (inactive) in [12]; -0.881 (inactive) in assay [13]; -0.655 (inactive) in assay [14]; 1.85 (inactive) in assay [16].
